Peg3 prom inh – Peg3 promoter activity inhibition; HeLa PEG-Prom luciferase reporter, luminescence, overnight; inhibition, % at 20 µM; hit rate 1.7% among 360,000; AID 588405;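 active = inhibition of at least 50% at 20 µM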
TRPM1 prom inh – MITF TRPM1 promoter inhibition in SK-MEL-5 cells | SK-MEL-5 TRPM1 promoter luciferase, 24 h | inhibition, % at 12.5 µM | hit rate 0.83% among 330,000 | AID 488899;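 active = mean inhibition across replicates of 60% or more, whatever share of single replicates reaches that level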
Shn3 3UTR inh – Schnurri-3 reporter inhibition in Clone20 osteoblasts. hit rate 0.52% among 360,000. Clone20 osteoblast Shn3 3'UTR firefly luciferase, 24 h. inhibition, % at 12.5 µM;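 active = mean inhibition of at least 75% with every replicate also reaching 75%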;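 also: 0% = median of neutral control wells and 100% = pilot-screen positive control compound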
CF NFkB inh – cystic fibrosis NF-kB activation inhibition. KKLEB NF-kB-GFP reporter, PAF-induced, GFP fluorescence overnight. inhibition, % at 5 µM. hit rate 0.86% among 360,000;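 active = at least 50% inhibition at 5 µM, scaled per plate between neutral and stimulator controls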;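 also: PAF is a Pseudomonas aeruginosa culture filtrate used as stimulus; plate controls were PAF-stimulated DMSO wells for no effect and unstimulated DMSO wells for full effect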
KKLEB cytotox – CF airway cell cytotoxicity counter-screen. hit rate 0.36% among 360,000. KKLEB CF airway cells viability, ATPlite luminescence, overnight; hits give low values; cells stimulated with P. aeruginosa culture filtrate. activity change (cytotoxicity), % at 5 µM;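 active = corrected activity change at or below -50% at 5 µM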
HIF-2a block – blocks HIF-2a reporter activity. 786-0 RCC cells HIF-2a reporter, luciferase luminescence, overnight. inhibition, % at 18.8 µM. hit rate 0.72% among 360,000. AID 624352;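 active = inhibition of the luminescence signal of 40% or more relative to plate controls, in a single-dose primary screen at 18.75 µM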
CF NFkB conf – CF NF-kB inhibition confirmation, single concentration | shares compounds with CF NFkB inh | KKLEB CF airway cells, PAF-induced NF-kB-GFP fluorescence, overnight | inhibition, % at 5 µM | AID 602472 | hit rate 64% among 1,300; in the data active = inhibition above about 40%;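 also: stimulus PAF is a Pseudomonas aeruginosa filtrate and not platelet activating factor; plate controls were DMSO wells with stimulus for no effect and unstimulated DMSO wells for full effect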
* marks the source's active call; other numbers are inactive results; . = not tested or not shown. The list is not random: actives were taken first. Their share in the collection is about 2.8%.

SMILES | Peg3 prom inh | TRPM1 prom inh | Shn3 3UTR inh | CF NFkB inh | KKLEB cytotox | HIF-2a block | CF NFkB conf
Cc1ccc(S(=O)(=O)NC(CC(C)C)C(=O)N2CCN(C/C=C/c3ccccc3)CC2)cc1 (stereo not drawn) | -1 | 8 | 15 | -12 | -3 | -2 | .
Fc1ccc(-n2cc(-c3ccccc3)c3c(N4CCOCC4)ncnc32)cc1 | 54* | 8 | 27 | 86* | -2 | 17 | 104*
O=c1cc(-c2ccccc2Cl)oc2cc(O)cc(O)c12 | -233 | -42 | 82 | 66* | -1 | -128 | 77*
COc1ccc(-c2cn[nH]c2-c2ccc(O)cc2O)cc1 | 11 | -4 | 15 | 70* | 8 | 19 | 94*
CCCCN(C)c1c(C)nc2ccc(C(=O)Nc3cc(-c4ccccc4)ccc3OC)cn12 | 24 | . | 14 | -18 | -1 | -23 | .
O=C(Nc1ccc2c(c1)OCO2)c1cc(-c2cccc(O)c2)on1 | -326 | -109 | -90 | -43 | 8 | -337 | .
Cc1ccc(-c2cc(C(=O)N/N=C/c3c(C)nn(-c4ccccc4)c3C)[nH]n2)cc1 | -4 | 7 | 49 | 50* | -32 | 3 | 84*
Cc1ccc2nsnc2c1NC(=O)c1ccc([N+](=O)[O-])o1 | 22 | 47 | 11 | 73* | 7 | 38 | 37
O=C(NCCCSc1ccccc1)c1cc(Br)ccc1O | 42 | 10 | -4 | 55* | -36 | -9 | 79*
CC(C)(C)OC(=O)NCC(=O)Oc1cc2oc(=O)cc(-c3ccccc3)c2cc1Cl | 6 | -16 | 1 | 53* | 1 | 13 | 90*
C[C@@H](NC(=O)c1nc[nH]c1C(=O)N(C)Cc1ccccc1)c1ccccc1 | -2 | 13 | 7 | 4 | -1 | 19 | .
Cc1ccc(S(=O)(=O)Oc2ccc(C3C4=C(CCCC4=O)N(CCC(=O)O)C4=C3C(=O)CCC4)cc2Cl)cc1 | -5 | 7 | -20 | 8 | -6 | 18 | .
CCCCOc1ccc(C)cc1CN(CCO)CCO | 1 | -7 | 0 | 3 | -15 | 14 | .
O=C(NCc1ccccc1)C1=C[C@H](c2csc3ccccc23)C[C@H](OCc2ccc(CO)cc2)O1 | 34 | 4 | 20 | 53* | -48 | 23 | 60*
Cc1nn(-c2ccccc2)c(N2CCCC2)c1/C=N/NC(=O)c1cc(-c2ccccc2)nc2ccccc12 | 55* | 8 | -14 | 55* | -8 | 20 | 66*
COc1cc(-c2nnc(COc3ccc4ccccc4c3)o2)cc(OC)c1OC | 23 | -10 | 2 | 0 | -12 | 7 | .
CCOc1cc(/C=N\Nc2ccc([N+](=O)[O-])cc2)ccc1OCC(=O)Nc1ccc(C)c(C)c1 | 12 | 2 | 2 | -16 | -15 | 7 | .
CCCCN1C(=O)C(=O)c2cc(Cl)ccc21 | -2 | 22 | -1 | 63* | -8 | 9 | 47*
CC12C=CC(=O)C=C1CCC1C2C(=O)CC2(C)C1CCC2(O)C(=O)CO (stereo not drawn) | 4 | -3 | -1 | 36 | 22 | 5 | .
COc1ccc(NC(=O)Cn2nnc(C(=O)Nc3ccc(F)c(Cl)c3)c2N)cc1 | 22 | -7 | 7 | 61* | -44 | -2 | -1
O=C(Oc1cc2oc(=O)cc(-c3ccccc3)c2cc1Cl)C1CCCCC1 | 2 | -31 | -5 | 64* | -17 | -4 | 87*
CSc1ccc(C2C(C(=O)c3ccco3)=C(O)C(=O)N2c2nnc(SC)s2)cc1 (stereo not drawn) | -284 | -7 | -78 | 0 | -2 | -200 | .
COc1ccc(OC)c(-c2nnc3n2N=C(c2ccc(OC)c(OC4CCCC4)c2)CS3)c1 | 13 | 78* | 21 | 66* | -21 | 25 | 71*
COc1ccc(-c2cc(NC=O)c3ncc(-c4cc(OC)c(OC)c(OC)c4)n3c2)cc1 | -1 | . | -1 | 52* | -28 | -30 | 70*
COc1cccc(-c2cnc3c(NC=O)cc(-c4ccc(OC)cc4OC)cn23)c1 | -11 | . | 21 | 63* | -40 | -10 | 76*
SMILES | Peg3 prom inh | TRPM1 prom inh | Shn3 3UTR inh | CF NFkB inh | KKLEB cytotox | HIF-2a block | CF NFkB conf
COc1ccc2ccccc2c1/C=N/NC(=O)c1ccc(C)nc1 | -3 | -1 | -8 | -10 | -3 | -11 | .
COc1cccc(-c2sc3ccc(OC)cc3c2-c2ccc(O)cc2)c1 | 17 | -6 | -6 | -12 | 1 | 22 | .
Cc1ccc2c(c1)C(=O)C(=O)N2Cc1ccc(Br)cc1 | -26 | 17 | -6 | 62* | -22 | -8 | 81*
Clc1ccc2c(NNc3ccccc3Cl)ccnc2c1 | -18 | 6 | -15 | 4 | -3 | -11 | .
CC1CCN(CCCNC(=O)c2ccc(CSCc3cccc(Cl)c3)o2)CC1 | 2 | 6 | -10 | 11 | -3 | -48 | .
Cc1nc(SCC(=O)N2c3ccccc3NC(=O)CC2C)c2c(C)c(C)sc2n1 (stereo not drawn) | -6 | 20 | 9 | 4 | -11 | 23 | .
Cc1ccc(CNc2ncnc3ccc(-c4ccc(CO)o4)cc23)o1 | 28 | . | 26 | 53* | -34 | 34 | 81*
CN(C)c1ccc(-c2nn3c(-c4ccccc4Cl)nnc3s2)cc1 | 9 | 28 | 3 | 54* | -35 | -17 | 68*
CC(=O)Nc1ccc(C(=O)N/N=C/c2ccccc2OCc2ccccc2)cc1 | -22 | 2 | -6 | -19 | -18 | -47 | .
Cc1cccc(NC(=O)CSc2ncnc3sc(C)cc23)c1 | -11 | -10 | -20 | -2 | -2 | -27 | .
Cc1[nH]nc2ncc(C(=O)c3ccccc3O)cc12 | 26 | -1 | 66 | 86* | -13 | 10 | 94*
O=C(c1ccc(Oc2cc(Cl)cc(Cl)c2)o1)N1CCCCC1 | 8 | -1 | 12 | 19 | -2 | -4 | .
Cc1cccc(NC(=O)Nc2ccc(C#N)cc2)n1 | 62* | 18 | -5 | 75* | -2 | -108 | 98*
Cc1cc(CN(C)C(=O)c2cc(COc3ccc4ncccc4c3)on2)on1 | -27 | 10 | 79 | 7 | 8 | -50 | .
